High-throughput results: PubChem BioAssay, several laboratories
Rows were chosen to be rich in hits. Some 4.5% of all compounds tested hit in one or more screens of this group.
BJeLR lethal: BJeLR cell viability loss; inhibition, % (concentration not given with the values); 300,000 compounds, 0.17% hits; BJeLR (HRASV12) viability, CellTiter-Glo ATP luminescence, 48 h; in the data active = inhibition above about 50%; inconclusive = no clear call, values can overlap the other calls
PrP UTR inh: inhibition of PrP 5' UTR reporter expression. cell-based PrP 5' UTR mRNA reporter, plate reader. inhibition, % (concentration not given with the values). 340,000 compounds, 0.35% hits. AID 488862; in the data active = inhibition above about 52%
PrPC TRFRET: reduces human prion protein on the cell surface | P04156 | cell surface PrPC, TR-FRET read-out | inhibition, % at 13.8 µM | 370,000 compounds, 0.43% hits | AID 720596; in the data active = inhibition above about 24%
FBA Mtb inh: inhibitors of M. tuberculosis fructose-bisphosphate aldolase; P9WQA3; purified M. tuberculosis FBA, fluorescence read-out; inhibition, % at 1 µM; 360,000 compounds, 2.3% hits; AID 588726; in the data active = inhibition above about 27%
Target sequence (P9WQA3 whole entry, looked up): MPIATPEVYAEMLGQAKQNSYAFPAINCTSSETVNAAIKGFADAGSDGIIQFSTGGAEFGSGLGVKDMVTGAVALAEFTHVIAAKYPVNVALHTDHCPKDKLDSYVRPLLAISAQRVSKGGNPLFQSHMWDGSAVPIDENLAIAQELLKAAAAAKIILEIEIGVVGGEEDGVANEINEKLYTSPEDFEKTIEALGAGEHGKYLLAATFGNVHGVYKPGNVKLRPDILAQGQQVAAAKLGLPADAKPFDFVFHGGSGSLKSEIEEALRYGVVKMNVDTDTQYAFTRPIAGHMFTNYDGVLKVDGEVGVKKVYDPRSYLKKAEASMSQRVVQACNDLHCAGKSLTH
GDH-TPI inh: inhibits GDH-TPI coupling enzymes, artifact for Mtb FBA screen; GDH-TPI coupled enzyme counterscreen, NADH absorbance; inhibition, % at 4.8 µM; 360,000 compounds, 1.2% hits; in the data active = inhibition above about 30%
PfHsp40 rescue: restores yeast growth despite PfHsp40 toxicity; growth rescue, % at 12.5 µM; AID 504582; S. cerevisiae expressing PfHsp40, growth rescue, ATP luminescence; 340,000 compounds, 0.68% hits; in the data active = growth rescue above about 28%, passing the limit was not always enough; inconclusive = no clear call, values can overlap the other calls;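 also: yeast W303a lacking pdr1 and pdr3 grown in galactose medium; growth measured after three days at 30 °C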
PrP 5UTR single: prion 5' UTR mRNA inhibition, cherry-pick retest | shares compounds with PrP UTR inh | cell-based prion protein 5' UTR reporter, plate reader | inhibition, % at 2.5 µM | 1,100 compounds, 48% hits | AID 504592; in the data active = inhibition above about 54%; inconclusive = no clear call, values can overlap the other calls
A number is an active result; i = inactive; ? = inconclusive; nt = not tested or not shown.

SMILES | BJeLR lethal | PrP UTR inh | PrPC TRFRET | FBA Mtb inh | GDH-TPI inh | PfHsp40 rescue | PrP 5UTR single
CC1=Nc2cc(C(=O)NCc3ccco3)ccc2Sc2ccc(C)cc21 | 54 | 61 | i | i | i | i | 88
CCOc1ccccc1-c1ccc2nccn2c1 | nt | nt | i | i | i | nt | nt
Cc1nnc(NN2CCOCC2)[nH]c1=O | i | 84 | i | i | i | i | i
Cc1csc(NC(=O)c2ccc(N3CCCC3=O)cc2)n1 | i | 55.5 | i | i | i | i | ?
CN(c1nc2nonc2nc1NC1CC1)C1CCOC1 (stereo not given) | i | i | i | i | i | i | nt
COc1ccc(CCNC(=O)c2c(N)n(CCN3CCOCC3)c3nc4ccccc4nc23)cc1 | i | i | i | i | i | i | nt
Cc1oc2cc(O)ccc2c(=O)c1N1C(=O)c2ccccc2C1=O | i | i | i | i | i | i | nt
CCOc1ccc(N(CC(=O)Nc2ccc(C)c(Cl)c2)S(C)(=O)=O)cc1 | i | i | i | i | i | i | nt
C/C(=N\NC(=O)c1n[nH]c2c1CCC2)c1cccs1 | i | 76 | i | i | i | i | 73
CCN(CC)CCNC(=O)c1c(O)c2cc(OC)c(OC)cc2[nH]c1=O | i | 72 | i | i | i | i | i
Cc1ncc([N+](=O)[O-])n1CCOC(=O)c1cc(Cl)cc(Cl)c1N | i | i | i | i | i | i | nt
CCn1c(=O)c2cc(C(=O)Nc3ccc(OC)cc3OC)sc2c2ccccc21 | i | i | i | i | i | i | nt
Cc1ccc(NC(=O)Cn2nnc(-c3ccncc3)n2)cc1C | nt | nt | i | nt | nt | nt | nt
O=C(NNC(=O)c1ccncc1)Nc1ccccc1 | i | i | i | i | i | i | nt
C[C@]12CC[C@H]3[C@@H](CCC4=CC(=O)CC[C@@]43C)[C@@H]1CC[C@@H]2C(=O)CO | i | 76 | i | i | i | i | i
Cc1ccc(OCc2nnc(SCC(=O)c3ccc(-c4ccccc4)cc3)n2Cc2ccco2)cc1 | nt | nt | i | nt | nt | nt | nt
COc1ccccc1CNC(=O)CCc1cn(C)c2ccccc12 | i | 66.2 | i | i | i | i | i
Cc1ccc(-c2nc(-c3ccccn3)no2)cc1 | i | 86.4 | i | i | i | i | 91.2
Cc1ccc(-c2nc(-c3ccccn3)no2)cc1Cl | i | 71.5 | i | i | i | i | 64.1
CCCC[C@H](C(=O)N(C)c1ccccc1)[C@@H](O)c1ccc(Cl)cc1 | nt | nt | i | nt | nt | nt | nt
CN1CCN(c2ccc(-c3ccc4ccccc4n3)cc2)CC1 | i | 91.9 | i | i | i | i | 90.6
CC(=O)N1CCc2c(sc(NC(=O)c3ccc([N+](=O)[O-])o3)c2C#N)C1 | i | i | i | i | i | i | nt
COc1cc(C2c3[nH]c4ccccc4c3CC3COC(=O)N32)cc(OC)c1O (stereo not given) | nt | 59 | i | i | i | i | 90
COc1cccc2c1C(CO)N1C(C#N)C3CC(C(=O)O)C(C1C2)N3C (stereo not given) | nt | 69 | i | i | i | i | 75
COc1ccc(-c2c(C)oc3c(CN4CCOCC4)c(O)ccc3c2=O)cc1OC | i | i | i | i | i | i | nt
SMILES | BJeLR lethal | PrP UTR inh | PrPC TRFRET | FBA Mtb inh | GDH-TPI inh | PfHsp40 rescue | PrP 5UTR single
O=C(CSc1nc(-c2ccc(F)cc2)cc(C(F)(F)F)n1)NCc1ccco1 | i | i | i | i | i | i | nt
CCN(CC)S(=O)(=O)c1ccc(N2CCCC2)c(NC(=O)CN2C(=O)NC3(CCCC3)C2=O)c1 | i | 77 | i | i | i | i | i
O=C(/C=C/Nc1ccccc1Br)c1ccccn1 | i | 88.8 | i | i | i | i | 83.2
CC(=O)Nc1cc(C)ns1 | nt | 68.8 | i | i | i | i | ?
CN(C)c1ccc(Nc2nc(N)c3ccccc3n2)cc1 | i | 77 | i | i | i | i | 62
COC(=O)C1CCN(c2cc(=O)n(-c3ccc(OC)cc3)c(=O)[nH]2)CC1 | i | 68 | i | i | i | i | i
O=C1C=C(c2ccc(O)cc2)C[C@@H](c2ccc3c(c2)OCO3)C1 | nt | 67 | i | i | i | i | i
COc1cc2c(c(OC)c1OC)-c1ccc(O)cc1C(NC(C)=O)CC2 (stereo not given) | nt | 72.6 | i | i | i | i | 87.2
Cc1nn(CCCC(=O)Nc2cccnc2Cl)c(C)c1[N+](=O)[O-] | i | 52 | i | i | i | i | i
CC(=O)C[C@H](O)CC(=O)[C@H]1OC(=O)[C@H](C)CCCCc2ccccc21 | nt | 66 | i | i | i | i | i
O=C(Nc1cccc(Cl)c1Cl)c1csc([C@H]2C[C@H](O)[C@@H](CO)O2)n1 | nt | nt | i | i | i | nt | nt
Cc1ccc(NC(=O)CCC(=O)NNC(=O)NC2CCCCC2)c(C)c1 | i | i | i | i | i | i | nt
CC(=O)C[C@H](O)CC(=O)[C@@H]1OC(=O)CCCCCc2ccccc21 | nt | 90 | i | i | i | i | i
O=C(Nc1c(Cl)cc2c(c1Cl)Cc1cc([N+](=O)[O-])ccc1-2)C(Cl)Cl | nt | 82 | i | i | i | i | i
COc1ccc(C2=Nn3c(nnc3-c3ccccc3Cl)SC2)cc1OC1CCOC1 (stereo not given) | nt | i | i | i | i | i | nt
CCc1cccc(C)c1NC(=O)COC(=O)c1cc([N+](=O)[O-])ccc1N1CCOCC1 | i | i | i | i | i | i | nt
CCC(=O)NC(c1cccs1)c1cc([N+](=O)[O-])c2cccnc2c1O (stereo not given) | i | i | i | i | i | i | nt
COc1ccc(-c2cc3c(nn2)-c2ccccc2C3=O)cc1 | i | 62.9 | i | i | i | i | ?
O=C(c1ccc(Cl)cc1)N1CCCCC(Sc2nnc(-c3ccc4c(c3)OCO4)o2)C1=O (stereo not given) | i | 74 | i | i | i | i | 78
COC(=O)c1cn(NC(=O)c2ccccc2[N+](=O)[O-])c(=O)c2ccccc12 | nt | 55.9 | i | i | i | i | i
O=C(Nc1cc(S(=O)(=O)N2CCOCC2)ccc1N1CCOCC1)c1cccs1 | nt | i | i | i | i | i | nt
COc1ccc(C2=Nn3c(nnc3-c3ccccc3OC)SC2)cc1OC | i | 56.0 | i | i | i | i | 77.5
COc1ccc(C(=O)NC(C(=O)NCC2(N3CCCCC3)CCCCC2)C(C)C)cc1 (stereo not given) | nt | i | i | i | i | i | nt
CCOC(=O)NC1CCc2cc(OC)c(OC)c(OC)c2-c2ccc(SC)c(=O)cc21 (stereo not given) | nt | 57.7 | i | i | i | i | 86.3
